# From PubChem BioAssay AID1347084 (National Center for Advancing Translational Sciences (NCATS), 2019)
# Inconclusive results are not listed. Unmarked numbers belong to inactive results. Calls of active or inactive are those of the source. Calls follow the shape of the full dose curve.
# Test: qHTS for Inhibitors of the Functional Ribonucleoprotein Complex (vRNP) of Lymphocytic Choriomeningitis Arenaviruses (LCMV): LCMV Confirmatory Screen - GLuc reporter signal
# Conditions: LCMV minigenome vRNP, Gaussia luciferase reporter; series mostly up to 53.9 µM
Compound,Potency,"activity change, negative = inhibition"
COc1cc2c(cc1OC)CC(=O)N(CCCN(C)C[C@H]1Cc3cc(OC)c(OC)cc31)CC2,inactive,–
CC1OC(=O)[C@@H](C(C)C)NC(=O)C(C(C)C)OC(=O)[C@H](C(C)C)NC(=O)C(C)OC(=O)[C@@H](C(C)C)NC(=O)C(C(C)C)OC(=O)[C@H](C(C)C)NC(=O)C(C)OC(=O)[C@@H](C(C)C)NC(=O)C(C(C)C)OC(=O)[C@H](C(C)C)NC1=O (some centres not stated),0.153 µM (active),–
Cc1ccc2c(c1)C1CN(C)CCC1N2 (configuration not stated),inactive,–
Oc1cc(Cl)ccc1Oc1ccc(Cl)cc1Cl,22.2 µM (active),–
CCc1cncnc1N1CCN(Cc2nc3ccc(C(F)(F)F)cc3[nH]2)CC1,4.44 µM (active),–
C=C1CC[C@@H]2[C@](C)(CO)[C@H](O)CC[C@@]2(C)[C@@H]1/C=C/C1=CCOC1=O,21.7 µM (active),–
CC(O)C(O)[C@H]1CNc2nc(N)[nH]c(=O)c2N1 (some centres not stated),inactive,–
CCC(C)c1nccnc1OC (configuration not stated),inactive,–
CC(O)(P(=O)(O)O)P(=O)(O)O,inactive,–
CO/C=C(/C(=O)OC)c1ccccc1Oc1cc(Oc2ccccc2C#N)ncn1,4.98 µM (active),–
O=C(Nc1ccccc1)c1cc([N+](=O)[O-])ccc1Cl,24.3 µM (active),–
CCCCCN=C(N)N/N=C/c1c[nH]c2ccc(OC)cc12,9.68 µM (active),–
CN1CCN(C2=Nc3cc(Cl)ccc3Nc3ccccc32)CC1,30.6 µM (active),–
CC(=O)[C@H]1CC[C@H]2[C@@H]3CCC4=CC(=O)CC[C@]4(C)[C@H]3CC[C@]12C,24.3 µM (active),–
CCCCC[C@H](O)/C=C/C=C/C/C=C\CCCC(=O)O,–,4.12% [at 0.666 µM]
Fc1ccc(CNc2ncnc3ccc(F)cc23)cc1,8.63 µM (active),–
CCN(CC)C(=O)N[C@@H]1C=C2c3cccc4[nH]cc(c34)C[C@@H]2N(C)C1,inactive,–
CC[C@@]1([C@@H]2O[C@@H]([C@H]3O[C@@](O)(CO)[C@H](C)C[C@H]3C)C[C@H]2C)CC[C@H]([C@]2(C)CC[C@]3(C[C@H](O)[C@@H](C)[C@@H]([C@@H](C)[C@@H](OC)[C@H](C)C(=O)O)O3)O2)O1,0.168 µM (active),–
CCC1OC2(C)C(O)C(/C=C/C=C/C=C/c3oc(=O)cc(OC)c3C)OC1(C)C2OC(C)=O (configuration not stated),0.109 µM (active),–
S=C(NCc1ccc2c(c1)OCO2)N1CCN(c2ncnc3c2oc2ccccc23)CC1,2.22 µM (active),–
COC(=O)c1nc(Cl)c(Cl)nc1N,1.72 µM (active),–
O=C1c2ccccc2-n2c1nc1ccccc1c2=O,1.22 µM (active),–
Cc1cccc(-c2[nH]c(C(C)(C)C)nc2-c2ccc3c(c2)OCO3)n1,3.43 µM (active),–
Cn1cc(-c2ccncc2)c(-c2ccc(OCc3ccc4ccccc4n3)cc2)n1,24.3 µM (active),–
NC(=O)N/N=C/c1ccc([N+](=O)[O-])o1,24.3 µM (active),–
O=C(Nc1ccccc1)Nc1ccc(-c2ccc(C(=O)[C@H]3CCC[C@H]3C(=O)O)cc2)cc1,inactive,–
CC[C@@H](C(=O)O)[C@@H]1O[C@@H]([C@@H](C)[C@H](O)[C@H](C)C(=O)[C@H](CC)[C@H]2O[C@]3(C=C[C@@H](O)[C@]4(CC[C@@](C)([C@H]5CC[C@](O)(CC)[C@H](C)O5)O4)O3)[C@H](C)C[C@@H]2C)[C@@H](C)C[C@@H]1C,0.0627 µM (active),–
